Assay results published in PubChem BioAssay (EPA / NIEHS).
Records with an inconclusive call do not appear. Calls of active or inactive are those of the source. Rule for the calls, unless noted: active = hit-call score of the fitted dose curve at least 0.9, where 1 is the maximum; inconclusive = response in the unintended direction; inactive = score below 0.9.

Tests used:
[1] = target: Estrogen receptor beta (Homo sapiens) (UniProt Q92731); assay: OT_ER_ERbERb_1440: Odyssey Thera (OT) 24-hour HEK293T Protein-Complementation Assay for Estrogen Receptor-beta/-beta Homodimer (AID 2283380);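 note: fluorescence gain from ER beta LBD homodimer complementation read by laser scanning cytometry; scored as signal increase over DMSO baseline for both agonists and antagonists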
Outline: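 HEK293T cells stably expressing human ER-beta LBD (aa 310-547) PCA homodimer pair, dosed 24 h; formaldehyde-fixed, Draq5-stained. Readout: increase in nuclear (agonist) or nuclear plus cytoplasmic (antagonist) fluorescence intensity versus DMSO, gain-of-signal fitting.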

[2] = target: Estrogen receptor (Homo sapiens) (UniProt P03372); assay: OT_ERa_GFPERaERE_0480: Odyssey Thera (OT) 8-hour HeLa Transcription Induction Assay for Estrogen Receptor (AID 2283381; active = hit-call score of the fitted dose curve at least 0.9, where 1 is the maximum; inactive = score below 0.9)
Outline: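 An 8 h HeLa transcription-induction format with a GFP reporter under ERE control, read by fluorescence microscopy; single endpoint fitted positively with DMSO as baseline.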

[3] = target: Peroxisome proliferator-activated receptor gamma (Homo sapiens) (UniProt P37231); assay: OT_PPARg_PPARgSRC1_0480: Odyssey Thera (OT) 8-hour Protein-Complementation Assay for Peroxisome Proliferator-activated Receptor Gamma / SRC-1 Co-activator (AID 2283387);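 note: nuclear to cytoplasmic split Venus YFP fluorescence ratio reporting PPARg SRC-1 interaction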
Outline: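 HEK293T transiently transfected with PPARg and SRC-1 fused to Venus YFP fragments, compounds 8 h at 37C. Fixed, Draq5-stained cells imaged; nuclear/cytoplasmic 488 nm fluorescence ratio over at least 350 cells per image; gain fitted versus DMSO.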

[4] = target: Peroxisome proliferator-activated receptor gamma (Homo sapiens) (UniProt P37231); assay: OT_PPARg_PPARgSRC1_1440: Odyssey Thera (OT) 24-hour Protein-Complementation Assay for Peroxisome Proliferator-activated Receptor Gamma/ SRC-1 Co-activator (AID 2283388)
Outline: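 Transient HEK293T, YFP fragments 1-158/159-239 (mutant IFP1/IFP2) fused to PPARg/SRC-1; 24 h dosing; fix 4% formaldehyde, Draq5; Opera imaging 488/635 nm; N/C ratio, gain vs DMSO.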

[5] = target: Retinoic acid receptor RXR-alpha (Homo sapiens) (UniProt P19793); assay: OT_NURR1_NURR1RXRa_0480: Odyssey Thera (OT) 8-hour HEK293T Protein Complementation Assay for Nurr1/retinoid X receptor (RXR) (AID 2283385)
Outline: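 Gain in fluorescent complementation signal over DMSO, measured 8 hours after chemical dosing of human kidney HEK293T cells, indicated enhanced Nurr1–RXRα association.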

[6] = target: Retinoic acid receptor RXR-alpha (Homo sapiens) (UniProt P19793); assay: OT_NURR1_NURR1RXRa_1440: Odyssey Thera (OT) 24-hour HEK293T Protein Complementation Assay for Nurr1/retinoid X receptor (RXR) (AID 2283386)
Outline: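 Cell-based binding reporter: HEK293T cells, 24 h exposure, fluorescence-detected fragment complementation, DMSO as baseline.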

[7] = CEETOX_H295R_11DCORT: CeeTox H295R High-throughput Steroidogenesis Assay for 11-Deoxycortisol (11DCORT) (AID 2283432; active = hit-call score of the fitted dose curve at least 0.9, where 1 is the maximum; inactive = score below 0.9); details: actives raise or lower the signal
Outline: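 H295R cells prestimulated 48 h with 10 uM forskolin, then exposed 48 h to chemical in 0.1% DMSO. 11-Deoxycortisol in medium quantified by HPLC-MS/MS after MTBE extraction; bidirectional fit versus DMSO. MTT viability read in same wells.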

[8] = CEETOX_H295R_OHPREG: CeeTox H295R High-throughput Steroidogenesis Assay for OH-Pregnenolone (OHPREG) (AID 2283434; active = hit-call score of the fitted dose curve at least 0.9, where 1 is the maximum; inactive = score below 0.9); details: actives raise or lower the signal
Outline: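 Readout: HPLC-MS/MS of 17alpha-hydroxypregnenolone in medium after 48 h chemical exposure of H295R cells pretreated with forskolin. Values fitted bidirectionally relative to DMSO; chemicals reducing viability to 20–70% were retested after 10-fold dilution.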

Measured: outcome

Retinoic acid receptor RXR-alpha (Homo sapiens), sequence (P19793 whole entry, looked up, the tested form may be a part): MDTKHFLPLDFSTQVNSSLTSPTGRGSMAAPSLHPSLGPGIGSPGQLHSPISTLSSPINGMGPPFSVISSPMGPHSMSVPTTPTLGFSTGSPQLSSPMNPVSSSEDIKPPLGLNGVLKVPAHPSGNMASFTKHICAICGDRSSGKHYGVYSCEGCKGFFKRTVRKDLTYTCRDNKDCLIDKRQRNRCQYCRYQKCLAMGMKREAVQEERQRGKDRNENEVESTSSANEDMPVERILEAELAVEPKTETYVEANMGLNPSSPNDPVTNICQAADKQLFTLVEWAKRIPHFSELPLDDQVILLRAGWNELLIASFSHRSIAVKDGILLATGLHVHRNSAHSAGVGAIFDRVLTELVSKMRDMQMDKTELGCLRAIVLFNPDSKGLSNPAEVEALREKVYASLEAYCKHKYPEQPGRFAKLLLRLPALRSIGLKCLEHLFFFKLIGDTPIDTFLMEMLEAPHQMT
Estrogen receptor (Homo sapiens), sequence (P03372 whole entry, looked up): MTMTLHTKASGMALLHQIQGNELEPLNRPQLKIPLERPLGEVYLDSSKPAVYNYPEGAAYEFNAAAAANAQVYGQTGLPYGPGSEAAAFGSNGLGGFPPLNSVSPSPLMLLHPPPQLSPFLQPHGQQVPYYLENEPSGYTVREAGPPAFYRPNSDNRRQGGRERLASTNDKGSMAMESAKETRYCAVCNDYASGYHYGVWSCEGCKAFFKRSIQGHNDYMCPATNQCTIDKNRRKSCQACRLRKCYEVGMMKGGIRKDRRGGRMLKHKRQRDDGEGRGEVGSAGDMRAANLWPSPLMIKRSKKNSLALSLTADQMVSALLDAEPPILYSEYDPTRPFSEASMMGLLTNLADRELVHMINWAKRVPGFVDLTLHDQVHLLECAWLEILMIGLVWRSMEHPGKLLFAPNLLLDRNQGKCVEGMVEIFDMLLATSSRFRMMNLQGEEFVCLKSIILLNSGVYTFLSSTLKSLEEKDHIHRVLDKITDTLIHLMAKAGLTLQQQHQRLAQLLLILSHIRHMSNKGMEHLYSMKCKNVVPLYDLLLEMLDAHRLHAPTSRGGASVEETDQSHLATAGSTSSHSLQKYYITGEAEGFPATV
Estrogen receptor beta (Homo sapiens), sequence (Q92731 whole entry, looked up, the tested form may be a part): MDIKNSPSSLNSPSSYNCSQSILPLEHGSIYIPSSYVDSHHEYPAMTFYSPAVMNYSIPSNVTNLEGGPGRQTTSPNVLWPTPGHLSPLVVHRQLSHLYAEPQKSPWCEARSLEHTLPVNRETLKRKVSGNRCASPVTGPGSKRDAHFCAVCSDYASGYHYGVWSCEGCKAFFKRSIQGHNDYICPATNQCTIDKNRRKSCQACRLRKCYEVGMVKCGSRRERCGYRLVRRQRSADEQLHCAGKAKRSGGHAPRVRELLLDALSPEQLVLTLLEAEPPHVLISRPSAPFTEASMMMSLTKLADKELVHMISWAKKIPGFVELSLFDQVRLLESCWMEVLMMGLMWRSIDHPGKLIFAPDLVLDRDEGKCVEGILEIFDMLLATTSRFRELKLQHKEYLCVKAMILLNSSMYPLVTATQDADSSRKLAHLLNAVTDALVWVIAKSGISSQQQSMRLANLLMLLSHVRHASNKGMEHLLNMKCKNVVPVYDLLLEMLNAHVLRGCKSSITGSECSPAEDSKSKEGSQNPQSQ
Peroxisome proliferator-activated receptor gamma (Homo sapiens), sequence (P37231 whole entry, looked up, the tested form may be a part): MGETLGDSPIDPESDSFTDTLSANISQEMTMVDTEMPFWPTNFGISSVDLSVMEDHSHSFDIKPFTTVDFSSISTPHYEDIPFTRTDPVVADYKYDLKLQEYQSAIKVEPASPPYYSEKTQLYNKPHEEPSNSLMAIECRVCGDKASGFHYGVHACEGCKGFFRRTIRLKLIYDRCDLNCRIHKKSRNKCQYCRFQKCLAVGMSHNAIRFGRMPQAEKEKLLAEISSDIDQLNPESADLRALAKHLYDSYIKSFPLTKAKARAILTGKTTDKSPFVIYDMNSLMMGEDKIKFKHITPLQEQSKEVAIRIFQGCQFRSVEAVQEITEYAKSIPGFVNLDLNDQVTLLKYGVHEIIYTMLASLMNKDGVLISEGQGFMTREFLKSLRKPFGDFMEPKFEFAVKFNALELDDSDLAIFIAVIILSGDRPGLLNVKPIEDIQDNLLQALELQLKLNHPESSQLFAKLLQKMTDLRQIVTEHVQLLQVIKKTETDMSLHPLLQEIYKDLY

CC(C)(N)CO
inactive: [1] | [2] | [3] | [4]

CC(C)=CCC[C@](C)(O)[C@@H]1CC=C(C)CC1
inactive: [1] | [5] | [6] | [3] | [4]

O=C(O)CCCCCCCC(=O)O
inactive: [1] | [6] | [3] | [4]

C=CC[N+](C)(C)CC=C
inactive: [1] | [5] | [6] | [3] | [4]

CC1(C)[C@@H]2CC[C@@]1(C)[C@H](O)C2
inactive: [1] | [5] | [6]

O=C(O)c1ccc(C(=O)O)cc1
inactive: [6] | [3] | [4]

Cc1ccc2n[nH]nc2c1
inactive: [7] | [8]

C=O
inactive: [1] | [5] | [6] | [3] | [4]

C=CC(C)(C)O
inactive: [7] | [8]

CN(C)CCCN
inactive: [2] | [6] | [3] | [4]

CC1(C)C(=O)N(Br)C(=O)N1Cl
inactive: [1] | [3] | [4]

CC(C)(C)C(=O)c1ccccc1
inactive: [2] | [5] | [6]

Nc1ccc(F)c([N+](=O)[O-])c1
inactive: [7] | [8]

Cc1ccc(C(C)C)cc1O
inactive: [1] | [6] | [3] | [4]
